Most compounds without a hit are left out; they make up all but 7.5% or so of the library.
FMDV antiviral: High Throughput Screening for Foot and Mouth Disease Virus Antivirals. Potency, µM (top dose mostly 57.9 µM), for inactives: at the top dose activity change, negative = inhibition, most hits filed as inhibitors. actives 1.2% (n = 410,000). FMDV antiviral cell-based qHTS; calls by dose curve; tested in HEK293T cells; also: read-out not given here; potency is read from the fitted curve at half-maximal effect; nearly all actives have a fitted effect of over 45% in size
Giardia FBPA inh: qHTS Assay for Inhibitors of Fructose-1,6-bisphosphate Aldolase from Giardia Lamblia; AID 2451, 2010; A8B2U2; purified Giardia FBPA; Potency, µM (doses to about 59.6 µM), for inactives: at the highest dose activity, negative = inhibition, most hits filed as inhibitors; actives 0.71% (n = 290,000); also: potency is read from the fitted curve at half-maximal effect; nearly all actives have a fitted effect of over 55% in size
Target sequence (A8B2U2 whole entry, looked up): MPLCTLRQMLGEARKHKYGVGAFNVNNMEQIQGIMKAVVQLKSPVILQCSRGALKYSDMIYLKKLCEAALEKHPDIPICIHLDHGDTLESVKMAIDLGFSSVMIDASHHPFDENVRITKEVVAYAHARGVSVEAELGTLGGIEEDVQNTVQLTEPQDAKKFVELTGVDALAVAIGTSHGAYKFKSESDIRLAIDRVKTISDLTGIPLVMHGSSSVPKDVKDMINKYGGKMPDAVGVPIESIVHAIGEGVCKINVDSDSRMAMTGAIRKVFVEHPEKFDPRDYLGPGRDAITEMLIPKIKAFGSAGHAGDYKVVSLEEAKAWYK
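40 nM FBPA preincubated 10 min at RT with compound (up to 57.5 uM final), then substrate plus GAPDH/TPI/NAD/arsenate coupling and diaphorase/resazurin added. Fluorescence read after 20 min at RT, 525/598 nm.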
VACV mCherry inh: qHTS for Stage-Specific Inhibitors of Vaccinia Orthopoxvirus: mCherry Reporter Primary qHTS. Vaccinia virus mCherry reporter infection, fluorescence. Potency, µM (top dose mostly 36.5 µM), for the others: top-dose activity change, negative = inhibition, most hits filed as inhibitors. actives 0.63% (n = 310,000). AID 720579, 2013; calls by dose curve; tested in A549 cells; also: potency is read from the fitted curve at half-maximal effect; nearly all actives have a fitted effect of over 35% in size
HCMV inh: qHTS Assay for inhibitors of the human cytomegalovirus (HCMV) | HFF cells, HCMV-luciferase reporter, 72 h; active compounds read low | activity change, negative = inhibition, % at 57.5 µM | actives 4.5% (n = 410,000) | AID 1259415, 2018; in the data active = activity change below about -60%; inconclusive = no clear call, values can overlap the other calls; inactive = above about -39%
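After 16 h attachment at 37C, HFF cells received test compound and HCMV-luciferase (1 PFU/cell); reporter luminescence read 72 h later, data normalized against buffer-only and known inhibitor Salinomycin.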
Vaccinia Venus: qHTS for Stage-Specific Inhibitors of Vaccinia Orthopoxvirus: Venus Reporter Primary qHTS. actives 0.46% (n = 330,000). Vaccinia virus Venus reporter expression, fluorescence. Potency, µM (titrated, usually from 36.5 µM), for the others: at the top dose activity change, negative = inhibition, most hits filed as inhibitors. AID 720580, 2013; calls by dose curve; tested in A549 cells; also: potency is read from the fitted curve at half-maximal effect; nearly all actives have a fitted effect of over 30% in size
HCV inh: qHTS Assay for Inhibitors of Hepatitis C Virus (HCV). Huh7.5.1 HCVcc-Cre infection, luciferase reporter, 44 h. Potency, µM (series often up to 41.8 µM), for inactives: top-dose activity change, negative = inhibition, most hits filed as inhibitors. actives 3.4% (n = 340,000). AID 651820, 2012; also: potency is read from the fitted curve at half-maximal effect
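Cells seeded at 1,000/well and cultured 4 h, then compounds added followed by HCVcc-Cre virus (~0.5 moi). After 44 h further culture, luciferase substrate was added, plates held 15 min at room temperature, and luminescence read for 15 sec.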
* = called active by the depositor; i = inactive; ? = inconclusive; · = no result given; [ ] = dose if it differs, or a comment. Unless noted, calls follow the shape of the dose curve; as a rule, active = well fitted curve in the direction sought with a large enough effect; inconclusive = small, poorly fitted or top-dose-only effect, or another doubt; inactive = no such curve, though single readings can be large; an effect the other way counts as inactive or inconclusive. % is scaled to controls: 0 for no effect and ±100 for the full control effect.

SMILES	FMDV antiviral	Giardia FBPA inh	VACV mCherry inh	HCMV inh	Vaccinia Venus	HCV inh
Cc1ccc(OCCn2cc(/C(N)=N/O)c3ccccc32)cc1C	?	0%	·	44	·	?
CC(C)C1N(S(=O)(=O)c2ccccc2)CCN1S(=O)(=O)c1ccccc1	-10%	-5%	·	-107*	·	6%
Cn1c(-c2cccnc2)cc2cnc(Nc3ccc(F)cc3)cc21	·	·	·	31	·	·
CCOc1ccc(OCC)c(NC(=O)CN2CCN(c3cccc(C)c3)CC2)c1	?	-25%	?	-3	-24%	?
COc1cc(-c2nc3c[n+](CC(=O)c4ccccc4)ccc3n2C)cc(OC)c1OC	-20%	5%	i	36	-11%	25%
COc1cccc(-n2cc(C(=O)NCc3ccc(C)cc3)c3ccccc3c2=O)c1	-1%	·	-12%	-35	-2%	·
COc1ccc(Br)cc1CNc1ccc(O)cc1	-28%	16µM*	-8%	-19	0%	?
CCc1ccc(-n2c(=O)c3sc4ccccc4c3n(CC(=O)N(CC)Cc3ccccc3)c2=O)cc1	0%	·	-3%	7	-7%	·
Cc1cc(NC(=O)CN(c2cccc(C)c2C)S(=O)(=O)c2ccccc2)ccc1Br	?	·	-14%	-68*	-11%	·
CCCN1[C@@H]2c3cccc(=O)n3C[C@H]1[C@H](CO)[C@H]2C(=O)NC1Cc2ccccc2C1	·	·	·	-10	·	·
Cc1ccc(NS(=O)(=O)c2ccc(Cl)c(C(=O)Nc3ccccc3-c3nc4ccccc4[nH]3)c2)cc1C	-46%	-2%	?	-85*	10µM*	3.5µM*
COc1ccc(CNCCC(c2ccc(F)cc2)c2ccc(OC(C)C)cc2)cc1OC (stereo not drawn)	-1%	2%	?	-97*	?	?
COc1ccc(/C=C/c2c([N+](=O)[O-])c(=O)n(C)c(=O)n2C)c(OC)c1	?	-2%	-15%	0	-13%	11µM*
CCCN(C)C1CN(Cc2cn(Cc3cccc(C(F)(F)F)c3)nn2)S(=O)(=O)C1 (stereo not drawn)	-13%	·	-5%	-100*	-10%	·
CCCS(=O)(=O)NC(=O)C1(C)CCCN(C(=O)c2ccccc2C(F)(F)F)C1 (stereo not drawn)	-13%	·	2%	5	3%	·
CCOc1ccc(C(=O)c2ccccc2C(=O)O)cc1OCC	-12%	5%	i	-21	-3%	27%
Cc1cccc2cc(CN(C(=O)c3ccc(C(F)(F)F)cc3)C3CC3)c(N3CCC(O)CC3)nc12	-11%	·	-12%	·	1%	·
COC(=O)c1cc(NC(C)=O)ccc1N1CCOCC1	-10%	-5%	i	8	-2%	2%
COC(=O)C1=C(C)N(Cc2ccccc2)C(=NCCc2c[nH]c3ccccc23)N[C@H]1c1cccc(F)c1	?	·	?	-8	13µM*	?
CCOc1ccc(C(OC(=O)c2ccco2)C(=O)NCc2ccc(C)cc2)cc1 (stereo not drawn)	-16%	0%	·	-74*	·	-3%
Cc1ccc(S(=O)(=O)N2CCCCC2)cc1NC(=O)Cn1c(=O)cnc2ccccc21	-28%	2%	i	?	-11%	?
CSCC[C@H](NC(=O)[C@H](Cc1ccccc1)n1c(=O)[nH]c2ccccc2c1=O)C(=O)NCC1CCC(C(=O)O)CC1 (stereo partly drawn)	-13%	7%	-2%	37	10%	0%
Cc1ccnc(NC(=O)C2CCC(CNc3c(N4CCCC4)c(=O)c3=O)CC2)c1 (stereo not drawn)	10%	2%	-7%	-75*	-22%	15%
C[C@@H]1CO1	·	8%	·	·	·	·
CC(=O)Oc1ccc(OC(C)=O)c(S(=O)(=O)c2ccc(C)c(C)c2)c1	36%	0%	·	-12	·	4%
SMILES	FMDV antiviral	Giardia FBPA inh	VACV mCherry inh	HCMV inh	Vaccinia Venus	HCV inh
CC(C)(C)C(=O)Cn1ncc(Cl)c(Cl)c1=O	?	4%	·	-100*	·	?
Cc1c(C(=O)Nc2ccccc2)sc2nc(-c3ccccc3)cn12	-13%	-1%	·	1	·	8.9µM*
COc1ccc(CCC(=O)NC(C)C)cc1	-3%	6%	-24%	-86*	-9%	-1%
CCOC(=O)c1ccc(N2C(=O)c3n[nH]c(-c4ccco4)c3C2c2ccc(OCC)cc2)cc1 (stereo not drawn)	?	·	-8%[7.34 µM]	-88*	-9%[7.34 µM]	·
Cc1ccc(-c2nnc(NC3CCCCC3)c3ccccc23)cc1S(=O)(=O)N1CCN(C)CC1	·	1%	?	-74*	-12%	-29%
CC(=O)c1ccc(N(CC(=O)NCCc2ccccc2)C(=O)c2csnn2)cc1	17%	-5%	i	4	-8%	1%
CN(C)CCCN(C(=O)c1ccc(S(=O)(=O)N2CCCCCC2)cc1)c1nc2cc3c(cc2s1)OCO3	-15%	·	-24%	9	?	·
OCCCCCN=c1cc(-c2ccccc2)oc2ccc(Cl)cc12	12%	4%	-29%	-62*	?	?
COc1cc(OC)c(NC(=O)N2CCc3c([nH]c4ccccc34)C2c2ccccc2F)cc1Cl (stereo not drawn)	-18%	·	-14%	?	-13%	·
COc1cccc(-c2nc(CS(=O)(=O)CC(=O)Nc3ccccc3C)c(C)o2)c1	-14%	0%	-15%	0	-21%	?
CCn1c(SCC(=O)Nc2nc(-c3ccc(C)cc3)cs2)nnc1-c1ccccc1	13µM*	2%	·	-72*	·	7.9µM*
CN(C)CCCn1c(SCC(=O)N2c3ccccc3Sc3ccccc32)nc2ccccc2c1=O	?	7%	?	-99*	14µM*	13µM*
CN(C)/C=N/c1ncc(C(=O)c2ccc(Cl)cc2Cl)s1	-12%	-3%	-7%	-61*	-4%	?
Cc1ccc(CNC(=O)Cn2c(=O)n(Cc3ccc(F)cc3)c(=O)c3sc4ccccc4c32)cc1	0%	·	-14%	-65*	-12%	·
Cc1ccc2c(c1)-c1cc(C)nn1C(c1ccc3c(c1)OCO3)N2 (stereo not drawn)	20%	8%	·	11	·	14µM*
O=c1oc2ccc3ccccc3c2cc1-c1nnc(Nc2cccc(C(F)(F)F)c2)s1	1%	·	-12%	0	-3%	·
O=C(c1ccc2c(c1)N(Cc1cccc(Cl)c1)C(=O)c1ccccc1S2(=O)=O)N1CCCCCC1	3%	·	-14%	-65*	-11%	·
O=c1c2cn[nH]c2nc(SCc2ccc3c(c2)OCCO3)n1-c1ccccc1	25µM*	-1%	-26%	-37	?	?
Cc1c(OCC(=O)NCC(O)c2ccccc2)ccc2c(-c3ccccc3)cc(=O)oc12 (stereo not drawn)	-10%	0%	-5%	?	-17%	32µM*
